67 molecules from PubChem BioAssay AID1851 (National Center for Advancing Translational Sciences (NCATS), 2009) can be followed below.

For orientation: AC50 means the concentration giving half of the maximal activity seen.

In all, about 16,000 compounds went through this assay and about 5,700 (36%) were called active. Inconclusive results (about 24%) are left out. Calls come from the whole dose curve; as a rule, active = well fitted curve in the direction sought with a large enough effect; inconclusive = small, poorly fitted or top-dose-only effect, or effect the other way; inactive = no such curve, though single readings can be large or run the other way. Some of the results follow.
% is set by controls: 0 for no effect and ±100 for the full control effect.

For the experiment, the target named is Cytochrome P450 1A2 (Homo sapiens) (UniProt P05177). Nature of the experiment: Cytochrome panel assay with activity outcomes. The conditions noted are these: recombinant CYP, pro-luciferin dealkylation, luminescence, p450-cyp1a2; series mostly up to 57.1 µM.
Cytochrome P450 1A2 (Homo sapiens), sequence (P05177 whole entry, looked up): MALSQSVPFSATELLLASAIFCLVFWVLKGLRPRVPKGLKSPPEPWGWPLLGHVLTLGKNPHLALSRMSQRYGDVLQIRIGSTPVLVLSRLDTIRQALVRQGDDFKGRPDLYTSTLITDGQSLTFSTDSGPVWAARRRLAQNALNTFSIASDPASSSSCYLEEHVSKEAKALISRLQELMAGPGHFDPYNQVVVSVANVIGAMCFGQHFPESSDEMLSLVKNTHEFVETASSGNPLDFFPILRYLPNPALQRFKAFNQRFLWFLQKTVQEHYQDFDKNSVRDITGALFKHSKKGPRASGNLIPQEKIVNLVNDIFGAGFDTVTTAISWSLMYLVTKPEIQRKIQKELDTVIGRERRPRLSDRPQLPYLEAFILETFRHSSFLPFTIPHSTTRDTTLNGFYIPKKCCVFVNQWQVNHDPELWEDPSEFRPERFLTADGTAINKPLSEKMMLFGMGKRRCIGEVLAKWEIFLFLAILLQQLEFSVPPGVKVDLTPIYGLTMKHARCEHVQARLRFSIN
Turning to `COc1ccc(CN2CN=C(Nc3nc4ccccc4s3)NC2)cc1`, the AC50 is 12.6 µM (active). On to `Cc1ccc(S(=O)(=O)Nc2nc3ccccc3nc2N2CCc3ccccc3C2)cc1`, for which the AC50 is 22.4 µM (active). With `Nc1nc(Cl)nc2c1ncn2[C@@H]1O[C@@H](CO)[C@@H](O)[C@H]1O`, the AC50 result is “inactive”. On the same count and under the same terms, next, `COc1ccc(CNC(=O)/C=C/c2ccc(OCCCF)cc2)cc1`: “inactive”. For `Fc1ccc(NC(=S)NCCc2ccccc2)c(F)c1F`, the AC50 is 5.62 µM (active). Take `OCCNc1nc(NCCC2=CCCCC2)nc(N2CCOCC2)n1`: the AC50 is 0.708 µM (active). Turning to `COc1cc(C(=O)NCCC(=O)NCc2ccc3c(c2)OCO3)cc(OC)c1OC`, the AC50 was 20 µM (active). `O=C(O)CCCC[C@H]1CCSS1`: the AC50 entry is “inactive”. With `CCO[C@H](c1cc(OC)cc([N+](=O)[O-])c1OC)[C@H](C)/C=C\CC(=O)OC`, the activity, negative = inhibition is 1.93% [at 11.4 µM] (inactive). As to `O=C(O)[C@@H]1[C@@H]2C[C@H]([C@@H](Br)[C@H]2N2C(=O)CCC2=O)[C@@H]1C(=O)O`, the activity, negative = inhibition was -15.8% [at 2.29 µM] (inactive). With `COCCn1c(=O)c(-c2ccccc2)nc2cnc(Oc3cccc(Cl)c3)nc21`, the AC50 was 1 µM (active). Take `CCOc1c2ccc(C(=O)NCc3ccco3)cc2nn1CC`: the AC50 was 2.51 µM (active). On the same count and under the same terms, next, `CC(C)(C)NC(=O)C(c1ccccn1)N(C(=O)C1CSC(=O)C1)c1ccc(F)cc1` (configuration not stated): “inactive”. On to `O=C(O)NCc1ccccc1` (tested in a mixture with another compound), for which the AC50 is 3.16 µM (active). On to `COC(=O)c1[nH]c2ccc(Br)cc2c1NC(=O)CN1CCCc2ccccc21`, for which the AC50 is 5.01 µM (active).

With `O=S(Cc1ccccc1)CC(O)(c1ccccc1)c1ccccc1` (configuration not stated), the AC50 result was “inactive”.

As for `COc1cnc(SCc2ccc(Cl)cc2)nc1Cl`, the AC50 was 12.6 µM (active). As to `CCn1cc(C(=O)O)c(=O)c2cc(F)c(N3CCNCC3)nc21`, the AC50 entry is “inactive”. `O=C1CCCC=C1[C@@H](O)C1CCCCC1`: the activity, negative = inhibition was -1.29% [at 11.4 µM] (inactive). Consider `COc1ccc(C2/C(=C(/O)c3ccccc3)C(=O)C(=O)N2CC(C)O)c(OC)c1` (configuration not stated), for which the AC50 result is “inactive”. Consider `O=C(NCc1ccco1)c1ccc2c(=O)n(-c3ccccc3)c(=S)[nH]c2c1`, for which the AC50 result is “inactive”.

Regarding `CC(C)=NOC[C@@H](O)[C@@H]1O[C@@H]2OC(C)(C)O[C@@H]2[C@H]1O`, the activity, negative = inhibition is -4.07% [at 11.4 µM] (inactive). On to `N#Cc1sc2nc(-c3cccs3)cc(-c3ccc(Cl)cc3)c2c1N`, for which the AC50 was 1.26 µM (active).

`Nc1ncnc2c1ncn2[C@@H]1O[C@@H](C(=O)NC2CC2)[C@H](O)[C@@H]1O`: the AC50 entry is “inactive”. Turning to `Cc1cnn(-c2ccc3nnc(-c4ccc(Cl)cc4)n3n2)c1`, the AC50 is 0.398 µM (active). In the case of `CCNc1ncc2nc(-c3cccs3)c(=O)n(CCC#N)c2n1`, the AC50 was 3.16 µM (active). Consider `Cc1cc(NC(=O)C2C3C(=O)N(Cc4ccc(Cl)cc4)C(C(=O)NC(C)(C)C)C34C=CC2(C)O4)no1` (configuration not stated), for which the AC50 entry is “inactive”. For the molecule `O=C(Nc1ccccc1)N1CCC2(CC1)CCN(C(=O)c1cnccn1)CC2`, the AC50 result was “inactive”. `CC1(C)CC(=O)c2c(Cc3ccccc3)n[nH]c2C1`: the AC50 entry is “inactive”. In the case of `O=C(Nc1ccccc1N1CCN(C(=O)c2ccccc2)CC1)c1cc(Br)ccc1Cl`, the AC50 result is “inactive”. `NC[C@H](O)C1CCCCCCC1`: the AC50 entry was “inactive”.

On to `NCCNS(=O)(=O)c1cccc2cnccc12`, for which the AC50 entry was “inactive”.

For `CCOC(=O)N1CCN(CC(=O)c2ccc3c(c2)CCN3)CC1`, the AC50 result is “inactive”.

As for `COc1ccc2cc(C(=O)CCC(=O)O)ccc2c1`, the AC50 was 0.794 µM (active). In the case of `O=C(O)c1c(Br)c(Br)c(Br)c(Br)c1C1c2ccc(O)cc2Oc2cc(O)ccc21`, the activity, negative = inhibition was -6.83% [at 2.29 µM] (inactive). Take `COc1cccc(C2NC(c3cccc(OC)c3O)C(C)C(=O)C2C)c1O` (configuration not stated): the AC50 entry was “inactive”. For the molecule `Cc1cc(NC(=O)C2=C(O)c3ccccc3S(=O)(=O)N2C)no1`, the AC50 result is “inactive”.

As to `COc1cc(/C=C/C(=O)O)cc(S(=O)(=O)NCCCO)c1OC`, the AC50 result is “inactive”. As for `COc1ccccc1-c1ccc2ncnc(NCc3cnc(C)cn3)c2c1`, the AC50 was 6.31 µM (active). The same measure, in the same setting: next, `Cc1ccc(C(=O)C(OC(=O)CN2C(=O)c3ccccc3C2=O)c2ccccc2)cc1` (configuration not stated): “inactive”.

Take `Cc1ccc(/C=C2\Sc3ccccc3C2=O)s1`: the AC50 was 1.78 µM (active).

With `COc1cc(COc2cc(N)c(Cl)cc2C(=O)CCC2CCN(CCNS(C)(=O)=O)CC2)cc(OC)c1`, the AC50 result is “inactive”.

On to `Cc1c(C)c2c(c(C)c1O)CC[C@@](C)(CCC[C@@H](C)CCC[C@@H](C)CCCC(C)C)O2`, for which the AC50 entry is “inactive”. Consider `Cc1oc(=O)c(NC(=O)c2ccccc2)cc1C(=O)c1ccccc1`, for which the AC50 is 12.6 µM (active). Turning to `O=C1CCCc2ccccc2N1Cc1ccccc1Cl`, the AC50 was 14.1 µM (active). `O=C(c1ccco1)N1CCC[C@@]2(CCN(Cc3nccs3)C2)C1`: the AC50 entry is “inactive”.

As to `Cc1ccc(S(=O)(=O)CCCS(=O)(=O)c2ccc(C)cc2)cc1`, the AC50 result is “inactive”. Consider `CC[N+](C)(CC)CCN1C(=O)c2ccccc2S1(=O)=O`, for which the activity, negative = inhibition is -12.1% [at 11.4 µM] (inactive). For `N#CCCn1c(=O)c(-c2ccc(Cl)cc2)nc2cnc(OCc3ccccc3)nc21`, the AC50 was 2 µM (active). As for `c1c[nH]c(CN2CCOCC2)n1`, the activity, negative = inhibition is 6.41% [at 11.4 µM] (inactive).

Regarding `COC(=O)CNC(c1ccccc1Cl)c1cc(Br)ccc1NC(=O)CCN1CCOCC1` (configuration not stated), the AC50 result was “inactive”. With `CCOC(=O)N1CCN(c2nc(-c3cccs3)cc(C(F)(F)F)n2)CC1`, the AC50 is 2.82 µM (active). As for `CCOCCCn1cnc2c(c1=O)c1nc3ccccc3nc1n2-c1ccccc1`, the AC50 was 4.47 µM (active). On to `C#CCSc1nnc(-c2sc(-c3ccccc3)nc2C)n1C`, for which the AC50 was 4.47 µM (active). Regarding `CC1=C(C(=O)OCc2ccccc2)C(c2cccnc2)c2c(n(C)c(=O)n(C)c2=O)N1` (configuration not stated), the AC50 result was “inactive”. With `N#CCCn1c(=O)c(-c2ccc(Cl)cc2)nc2cnc(N3CCOCC3)nc21`, the AC50 was 15.8 µM (active). On the same count and under the same terms, with `Cc1nn(-c2ccccc2)c(Cl)c1/C=N/NC(=O)c1ccco1` the figure was 7.08 µM (active); with `Cc1cccc(CNc2cc(-c3ccc(C(=O)N(C)C)cc3)ncn2)c1`, 15.8 µM (active); with `COc1ccc(/C=C/C(=O)NCc2cn(C)nc2C)cc1COc1ccc(Br)cc1`, “inactive”. Take `CC1=NN(C(=O)c2ccncc2)C(=O)[C@@H]1N=Nc1ccc2ccccc2c1`: the concentration at half-maximal activity (AC50) is 0.158 µM (active). Take `CCc1ccc2[nH]c(O)c(N=Nc3nc(-c4ccccc4)cs3)c2c1`: the AC50 was 10 µM (active). With `NCCNc1ncnc2ccc(Cl)cc12`, the AC50 was 1 µM (active). Consider `CN(C)c1ccc(/C=N\NC(=O)c2cnc3ccccc3c2)cc1`, for which the AC50 is 1.58 µM (active). On to `CCOC(=O)Cc1cc(=O)n2[nH]c(C)c(C#N)c2n1`, for which the AC50 entry was “inactive”. Still for that read-out and setting: with `CC1CCCN(C/C=C/c2ccccc2[N+](=O)[O-])C1` (configuration not stated) the figure was 14.1 µM (active); with `CN(C)c1ncc2nc(-c3ccc(Cl)cc3)c(=O)n(Cc3ccc(F)cc3)c2n1`, 5.01 µM (active). The same measure, in the same setting: next, `CCCCCCCCCCCCCCSCC(=O)O`: “inactive”.
